Screens from PubChem BioAssay.
CYP2C19 activ: human CYP2C19 activators, primary screen, biochemical, luminescence; recombinant CYP2C19, luciferin-H EGE luminescence; active compounds read high; 0 = fully inhibited enzyme, 1 = untreated enzyme; Cytochrome P450 2C19 (Homo sapiens), P33261; activation factor at 5 µM; 96,000 tested, under 10 active;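 active means activation factor of at least 2 at 5 µM in the primary screen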;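 further: 0 = wells with 2.5 mM tranylcypromine and 1 = vehicle-only wells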
CYP2C9 inh: blockers of cytochrome P450 2C9 activity – biochemical, luminescence, ADME assay, primary screen. AID 777, 2007. CYP2C9 Supersomes, luciferin-H conversion. hit rate 20% among 96,000. inhibition, % at 5 µM. P11712;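 active means blocking of liver enzyme CYP2C9 beyond about 50% at 5 µM, limit read from the data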
Mac1 fbg enh: enhancers of CD11b/CD18 adhesion to fibrinogen, primary screen, K562 cells, luminescence | Integrin beta-2 (Homo sapiens) + Integrin alpha-M (Homo sapiens), P05107+P11215 | ATPlite luminescence | activation, % at 10 µM | hit rate 0.07% among 93,000 | AID 1499, 2009;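 active means 10 µM primary screen giving 50% or more activity, confirmed by 40% or more on retest at that dose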
Target sequence (P05107 whole entry, looked up, other chains not shown): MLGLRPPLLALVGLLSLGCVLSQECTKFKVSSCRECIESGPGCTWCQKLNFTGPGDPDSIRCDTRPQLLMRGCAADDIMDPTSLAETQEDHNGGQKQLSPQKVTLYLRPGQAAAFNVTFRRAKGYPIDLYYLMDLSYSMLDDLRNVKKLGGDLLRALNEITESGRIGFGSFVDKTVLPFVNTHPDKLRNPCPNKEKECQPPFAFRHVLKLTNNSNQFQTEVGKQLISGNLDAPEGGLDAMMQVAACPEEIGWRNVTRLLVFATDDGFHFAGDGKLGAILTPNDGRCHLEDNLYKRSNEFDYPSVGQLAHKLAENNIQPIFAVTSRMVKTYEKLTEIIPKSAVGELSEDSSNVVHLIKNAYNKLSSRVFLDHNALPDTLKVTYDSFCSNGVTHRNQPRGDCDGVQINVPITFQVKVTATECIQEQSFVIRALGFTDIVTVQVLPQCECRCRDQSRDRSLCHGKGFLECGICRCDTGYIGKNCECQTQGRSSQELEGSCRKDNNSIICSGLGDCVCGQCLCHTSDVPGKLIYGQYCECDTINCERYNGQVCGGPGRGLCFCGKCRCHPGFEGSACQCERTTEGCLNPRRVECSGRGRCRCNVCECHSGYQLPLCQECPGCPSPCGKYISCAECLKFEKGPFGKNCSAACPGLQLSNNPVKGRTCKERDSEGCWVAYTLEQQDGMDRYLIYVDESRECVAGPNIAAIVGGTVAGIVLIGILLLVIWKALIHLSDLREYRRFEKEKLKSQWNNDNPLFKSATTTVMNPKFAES
CYP2C9 act: human CYP2C9 activators, primary screen, biochemical, luminescence; Cytochrome P450 2C9 (Homo sapiens), P11712; recombinant CYP2C9, luciferin-H conversion; active compounds read high; factor 1 = untreated enzyme, 0 = blocked; activation factor at 5 µM; hit rate 1.4% among 96,000; AID 1024, 2008;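 active means activation factor of 2 or more for CYP2C9 at a 5 µM dose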;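 further: 0 = sulfaphenazole-blocked wells and 1 = vehicle-only wells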
CYP2C19 inh: blockers of cytochrome P450 2C19 activity – biochemical, luminescence, ADME assay, primary screen | P33261 | CYP2C19 Supersomes, luciferin-H EGE luminescence, 30 min | inhibition, % at 5 µM | hit rate 21% among 96,000 | AID 778, 2007;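 active means CYP2C19 inhibition above a set limit at 5 µM in the primary screen, cut at about 50% in these data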;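 further: plate controls were negative control wells for no effect and 2.5 mM tranylcypromine positive control for full effect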
CD11b adhes inh: inhibitors of CD11b/CD18 adhesion to fibrinogen, primary screen, K562 cells, luminescence; hit rate 0.54% among 93,000; ATPlite luminescence; Mn2+ added to activate the integrin; inhibition, % at 10 µM;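 active means primary inhibition of 50% or more at 10 µM, then 40% or more on retest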
* marks the source's active call; other numbers are inactive results. The list is not random: actives were taken first. Their share in the collection is about 28%.

Screening COc1cccc(NC(=O)Cn2nc(Cc3cccnc3)c3ccccc3c2=O)c1 returned CYP2C19 activ 0.8, CYP2C9 inh 59*, Mac1 fbg enh -4, CYP2C9 act 0.4, CYP2C19 inh 21 and CD11b adhes inh -11.
COc1cc(Nc2nc3ccccc3n3nnnc23)cc(OC)c1OC was read as CYP2C19 activ 0.7, CYP2C9 inh 69*, Mac1 fbg enh 4, CYP2C9 act 0.3, CYP2C19 inh 32 and CD11b adhes inh -3.
O=C(c1ccco1)N1N=C(c2cccs2)CC1c1ccc(F)cc1 (centres undefined) was read as CYP2C19 activ 0.7, CYP2C9 inh 44, Mac1 fbg enh 8, CYP2C9 act 0.6, CYP2C19 inh 30 and CD11b adhes inh 2.
CCOc1cc(NC(=O)CC(C)C)c(OCC)cc1NC(=O)CCn1nnc2ccccc21 was read as CYP2C19 activ 1, CYP2C9 inh 2, Mac1 fbg enh -3, CYP2C9 act 1, CYP2C19 inh -2 and CD11b adhes inh -6.
For c1ccc(Oc2ccc(-n3cnnn3)cc2)cc1 the results were CYP2C19 activ 0.2, CYP2C9 inh 43, Mac1 fbg enh -2, CYP2C9 act 0.6, CYP2C19 inh 82* and CD11b adhes inh 6.
Screening COC(=O)c1cc2sc(Cl)cc2n1CC(=O)NCCC(C)C returned CYP2C19 activ 0.8, CYP2C9 inh -7, Mac1 fbg enh 4, CYP2C9 act 1.1, CYP2C19 inh 16 and CD11b adhes inh 2.
CCOc1ccc(S(=O)(=O)Nc2ccccc2C(=O)NCC2CCCO2)cc1 (centres undefined) was read as CYP2C19 activ 0.3, CYP2C9 inh 35, Mac1 fbg enh -4, CYP2C9 act 0.7, CYP2C19 inh 71* and CD11b adhes inh 3.
Screening COc1ccccc1C(OC(=O)c1cccs1)C(=O)NCc1ccco1 (centres undefined) returned CYP2C19 activ 0.4, CYP2C9 inh 40, Mac1 fbg enh 0, CYP2C9 act 0.6, CYP2C19 inh 58* and CD11b adhes inh -10.
`Cc1[nH]nc2c1C(c1ccc(F)cc1)C(C#N)=C(N)O2` (centres undefined) gave CYP2C19 activ 0.5, CYP2C9 inh 33, Mac1 fbg enh -2, CYP2C9 act 0.7, CYP2C19 inh 48 and CD11b adhes inh 0.
Screening COc1cc2c(cc1NS(=O)(=O)N1CCCCC1)oc1ccccc12 returned CYP2C19 activ 0.3, CYP2C9 inh -61, Mac1 fbg enh 3, CYP2C9 act 1.6, CYP2C19 inh 70* and CD11b adhes inh 6.
CC(C)Cn1c(N)c(C(=O)COC(=O)c2ccc3c(c2)OCCO3)c(=O)n(C)c1=O was read as CYP2C19 activ 0.4, CYP2C9 inh 67*, Mac1 fbg enh -4, CYP2C9 act 0.3, CYP2C19 inh 60* and CD11b adhes inh 31.
For COc1ccccc1-c1cc(-c2ccc(C)cc2)nc(SCc2nnc(-c3ccccc3)o2)c1C#N the results were CYP2C19 activ 0.9, CYP2C9 inh 69*, Mac1 fbg enh -3, CYP2C9 act 0.3, CYP2C19 inh 14 and CD11b adhes inh -21.
O=c1oc2ccccc2cc1-c1csc(NN=C2CCCCC2)n1 was read as CYP2C19 activ 0.1, CYP2C9 inh 78*, CYP2C9 act 0.2 and CYP2C19 inh 86*.
For Clc1nnc2ccc(-c3ccccc3)nn12 the results were CYP2C19 activ 1.1, CYP2C9 inh -8, Mac1 fbg enh -3, CYP2C9 act 1.1, CYP2C19 inh -6 and CD11b adhes inh 3.
Screening Cc1c(/C=N/NC(=O)CNc2ccccc2)c2ccccn2c1C(=O)c1ccccc1 returned Mac1 fbg enh 4 and CD11b adhes inh -9.
`Cc1ccc(N2CC(C(=O)NCc3ccccn3)CC2=O)cc1` (centres undefined) gave CYP2C19 activ 0.8, CYP2C9 inh 26, Mac1 fbg enh 4, CYP2C9 act 0.7, CYP2C19 inh 17 and CD11b adhes inh -8.
